Screens (PubChem BioAssay)
CHO-K1 Ca antag – nonselective inhibitor or artifact in parental CHO-K1 cells; ATP-induced calcium, Fluo-8 fluorescence; inhibition, % at 3 µM; 0.6% of 360,000 active;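 active = inhibition above a per-plate cutoff, the plate's mean sample inhibition plus 3 SD, cut at about 24% in these data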
CHRM1 agonist – human M1 muscarinic receptor agonists, primary screen, Fluo-8 calcium fluorescence, CHO-K1 cells, HTS | activation, % at 3 µM | 0.33% of 360,000 active | Muscarinic acetylcholine receptor M1 (Homo sapiens), P11229 | CHO-K1 hM1, agonist mode; 0% DMSO, 100% acetylcholine EC100;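 active = activation above the run's mean compound activation plus 3 SD, cut at about 16% in these data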;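 also: peak over basal fluorescence ratio within a 140 s kinetic read after compound addition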
Target sequence (P11229 whole entry, looked up): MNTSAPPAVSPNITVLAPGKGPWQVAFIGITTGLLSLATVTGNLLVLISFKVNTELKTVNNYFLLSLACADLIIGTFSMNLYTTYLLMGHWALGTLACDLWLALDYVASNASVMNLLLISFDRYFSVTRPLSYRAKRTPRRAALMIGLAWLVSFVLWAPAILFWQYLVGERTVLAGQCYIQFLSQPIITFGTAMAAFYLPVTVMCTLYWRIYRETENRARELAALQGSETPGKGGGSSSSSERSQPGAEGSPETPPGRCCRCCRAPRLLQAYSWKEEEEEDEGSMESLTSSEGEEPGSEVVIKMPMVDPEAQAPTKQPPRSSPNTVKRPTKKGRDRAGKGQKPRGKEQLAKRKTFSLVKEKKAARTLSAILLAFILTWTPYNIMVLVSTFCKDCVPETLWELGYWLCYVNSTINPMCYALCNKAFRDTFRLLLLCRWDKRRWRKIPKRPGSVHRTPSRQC
CHO-K1 Ca ag – counter-screen for M1 agonists: effect in parental CHO-K1 cells. Fluo-8 calcium fluorescence; scaled to maximal ATP response, vehicle zero. 0.48% of 360,000 active. activation, % at 3 µM; in the data active = activation above about 15%;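 also: untransfected CHO-K1 host cells lacking M1 receptor as counterscreen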
CHO-K1 Ca PAM – nonselective calcium activators in parental CHO-K1 cells, primary screen, counter-screen for M1 PAM project, cell-based, Fluo-8 calcium fluorescence, full deck, 1536-well; ATP EC20; 0% at ATP EC20, 100% at ATP max; activation, % at 3 µM; 0.02% of 360,000 active; AID 602247, 2012;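 active = activation above the run cutoff, the mean activation of all test compounds plus 3 SD, cut at about 40% in these data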;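 also: peak over basal fluorescence ratio in a 140 s read after ATP addition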
M1 PAM – human M1 muscarinic receptor positive allosteric modulators, primary screen, CHO-K1 cells, Fluo-8 calcium fluorescence, 1536-well; Muscarinic acetylcholine receptor M1 (Homo sapiens), P11229; CHO-K1 hM1, ACh EC20; 0% = ACh EC20, 100% = maximal ACh; activation, % at 3 µM; 0.088% of 360,000 active; in the data active = activation above about 19%, passing the limit was not always enough
M1 antag – human M1 muscarinic receptor antagonists, primary screen, CHO-K1 cells, Fluo-8 calcium fluorescence, 1536-well; Muscarinic acetylcholine receptor M1 (Homo sapiens), P11229; 1.3% of 360,000 active; CHO-K1 hM1, ACh EC80 antagonist; AID 588852, 2011; inhibition, % at 3 µM;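 active = percent inhibition above its own plate's cutoff, namely the mean of that plate's compound wells plus 3 SD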;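 also: peak over basal fluorescence ratio during 140 s after agonist addition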
Hits are given with their value. Only some compounds are listed: those with a hit (about 2.4% of all), similar ones and a draw of the others.

O=C(CN1CCCCC1)N1c2ccccc2Oc2ccccc21 was read as CHO-K1 Ca antag inactive, CHRM1 agonist inactive, CHO-K1 Ca ag inactive, CHO-K1 Ca PAM inactive, M1 PAM inactive and M1 antag 74.7.
`CCN1CCN(c2cc(=O)n(Cc3ccc(F)cc3)c(=O)[nH]2)CC1` gave CHO-K1 Ca antag inactive, CHRM1 agonist inactive, CHO-K1 Ca ag inactive, CHO-K1 Ca PAM inactive, M1 PAM inactive and M1 antag inactive.
`CCCC1/C(=N/O)CC(c2ccccc2)NC1c1ccccc1` (configuration not stated) gave CHO-K1 Ca antag 37, CHRM1 agonist inactive, CHO-K1 Ca ag 18, CHO-K1 Ca PAM inactive, M1 PAM inactive and M1 antag inactive.
Screening O=C(CSc1nnc(-c2cccc(S(=O)(=O)N3CCCCC3)c2)o1)c1ccc[nH]1 returned CHO-K1 Ca antag inactive, CHRM1 agonist inactive, CHO-K1 Ca ag inactive, CHO-K1 Ca PAM inactive, M1 PAM inactive and M1 antag inactive.
For O=C(Nc1cc(Cl)ccn1)C1CCN(S(=O)(=O)c2cccs2)CC1 the results were CHO-K1 Ca antag inactive, CHRM1 agonist inactive, CHO-K1 Ca ag inactive, CHO-K1 Ca PAM inactive, M1 PAM inactive and M1 antag inactive.
CC(=O)N1c2ccccc2Sc2ccc3ccccc3c21 was read as CHO-K1 Ca antag inactive, CHRM1 agonist inactive, CHO-K1 Ca ag inactive, CHO-K1 Ca PAM inactive, M1 PAM inactive and M1 antag inactive.
Screening O=C(COC(=O)[C@H](Cc1ccccc1)NS(=O)(=O)c1ccccc1F)NC1CCCCC1 returned CHO-K1 Ca antag inactive, CHRM1 agonist inactive, CHO-K1 Ca ag inactive, CHO-K1 Ca PAM inactive, M1 PAM inactive and M1 antag inactive.
For COc1ccc(CCC(=O)O)c(C(CC(=O)O)C(=O)O)c1OS(=O)(=O)c1ccc(C)cc1 (configuration not stated) the results were CHO-K1 Ca antag inactive, CHRM1 agonist inactive, CHO-K1 Ca ag inactive, CHO-K1 Ca PAM inactive, M1 PAM inactive and M1 antag inactive.
For COc1ccc(C(C(=O)NC2CCCCC2)N(Cc2ccco2)C(=O)c2snc(C(N)=O)c2N)cc1 (configuration not stated) the results were CHO-K1 Ca antag inactive, CHRM1 agonist inactive, CHO-K1 Ca ag inactive, CHO-K1 Ca PAM inactive, M1 PAM inactive and M1 antag 25.1.
For Cn1c(=O)c2c(nc(SCC(=O)N3CCc4ccccc4C3)n2C)n(C)c1=O the results were CHO-K1 Ca antag inactive, CHRM1 agonist 16, CHO-K1 Ca ag inactive, CHO-K1 Ca PAM inactive, M1 PAM inactive and M1 antag inactive.
Screening COc1cc(C=NNc2nc3c([nH]2)c(=O)n(C)c(=O)n3C)ccc1O returned CHO-K1 Ca antag inactive, CHRM1 agonist inactive, CHO-K1 Ca ag inactive, CHO-K1 Ca PAM inactive, M1 PAM inactive and M1 antag inactive.
N=c1sccn1CC(=O)Nc1cccc(S(N)(=O)=O)c1 was read as CHO-K1 Ca antag inactive, CHRM1 agonist inactive, CHO-K1 Ca ag inactive, CHO-K1 Ca PAM inactive, M1 PAM inactive and M1 antag 35.
`COc1ccc(CC(=O)NC(=S)Nc2ccc(S(N)(=O)=O)cc2)cc1` gave CHO-K1 Ca antag inactive, CHRM1 agonist 30, CHO-K1 Ca ag inactive, CHO-K1 Ca PAM inactive, M1 PAM inactive and M1 antag inactive.
O=Cc1ccccc1OCCOc1ccccc1C=O was read as CHO-K1 Ca antag inactive, CHRM1 agonist inactive, CHO-K1 Ca ag inactive, CHO-K1 Ca PAM inactive, M1 PAM inactive and M1 antag 82.
CCN1CCN(CCCNC(=O)c2ccc(/C=C3/Sc4ccccc4N(Cc4ccccc4F)C3=O)cc2)CC1 was read as CHO-K1 Ca antag inactive, CHRM1 agonist inactive, CHO-K1 Ca ag inactive, CHO-K1 Ca PAM inactive, M1 PAM inactive and M1 antag 29.
For O=C(NCCCN1CCCC1)c1ccc2c(c1)N(Cc1ccccc1F)C(=O)c1ccccc1S2=O (configuration not stated) the results were CHO-K1 Ca antag inactive, CHRM1 agonist inactive, CHO-K1 Ca ag inactive, CHO-K1 Ca PAM inactive, M1 PAM inactive and M1 antag 33.
`Clc1ccc(C2=CSC3=NCCN23)cc1Cl` gave CHO-K1 Ca antag inactive, CHRM1 agonist inactive, CHO-K1 Ca ag inactive, CHO-K1 Ca PAM inactive, M1 PAM inactive and M1 antag 17.
CC(C)NC(=O)N1CCN(c2ccncc2S(=O)(=O)N2CCOCC2)CC1 was read as CHO-K1 Ca antag inactive, CHRM1 agonist inactive, CHO-K1 Ca ag inactive, CHO-K1 Ca PAM inactive, M1 PAM inactive and M1 antag inactive.
`OCCNc1nc(NCCC2=CCCCC2)nc(N2CCOCC2)n1` gave CHO-K1 Ca antag 24, CHRM1 agonist inactive, CHO-K1 Ca ag inactive, CHO-K1 Ca PAM inactive, M1 PAM inactive and M1 antag inactive.
`COc1ccc(CC(=O)NC(=S)Nc2ccc(S(=O)(=O)NC(C)(C)C)cc2)cc1` gave CHO-K1 Ca antag inactive, CHRM1 agonist 24, CHO-K1 Ca ag inactive, CHO-K1 Ca PAM inactive, M1 PAM inactive and M1 antag inactive.
`COc1cccc(C(=O)NC2CCCc3c2cnn3-c2ccc(C)c(C)c2)c1OC` (configuration not stated) gave CHO-K1 Ca antag 38, CHRM1 agonist inactive, CHO-K1 Ca ag inactive, CHO-K1 Ca PAM inactive, M1 PAM inactive and M1 antag inactive.
`CNCCC1Sc2ccccc2Oc2ccccc21` (configuration not stated) gave CHO-K1 Ca antag inactive, CHRM1 agonist inactive, CHO-K1 Ca ag inactive, CHO-K1 Ca PAM inactive, M1 PAM inactive and M1 antag inactive.
Fc1ccc2[nH]c3c(N4CCN(c5ccccc5)CC4)ncnc3c2c1 was read as CHO-K1 Ca antag 27, CHRM1 agonist inactive, CHO-K1 Ca ag inactive, CHO-K1 Ca PAM inactive, M1 PAM inactive and M1 antag 54.
Screening Cc1noc(C(C)C)c1C(=O)Nc1ccc(-c2nnc3n2CCCCC3)cc1 returned CHO-K1 Ca antag inactive, CHRM1 agonist inactive, CHO-K1 Ca ag inactive, CHO-K1 Ca PAM inactive, M1 PAM inactive and M1 antag 33.
O=C(Nc1ccc(N2CCOCC2)c2nonc12)C1CCCC1 was read as CHO-K1 Ca antag inactive, CHRM1 agonist inactive, CHO-K1 Ca ag inactive, CHO-K1 Ca PAM inactive, M1 PAM inactive and M1 antag inactive.
Screening CCn1nc(C(=O)Nc2ccccc2N2CCCC2)c2ccccc2c1=O returned CHO-K1 Ca antag inactive, CHRM1 agonist inactive, CHO-K1 Ca ag 17.0, CHO-K1 Ca PAM inactive, M1 PAM inactive and M1 antag inactive.
